Measured values from PubChem BioAssay (NCATS).
Several values for one entry are separate records, joined by “and”; a condition that tells them apart may be missing. Equal entries are not always repeated. Inconclusive results are not listed. More than one record can exist for a structure, and the calls need not agree. Activity calls are given as the source filed them. Unless noted, the call rests on the fitted dose curve; in most records, active means well fitted curve in the direction sought with a large enough effect; inconclusive means small, poorly fitted or top-dose-only effect, or another doubt; inactive means no such curve, though single readings can be large; an effect the other way counts as inactive or inconclusive.

Tests used:
[1] = Primary qHTS for inhibitors of La Crosse Virus (LACV) - induced cell death in SH-SY5Y cells (AID 1508616);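 further: top concentration of the series differs between compounds; 0% = infected DMSO wells and 100% = uninfected DMSO wells; higher means more rescue of cells from virus-induced death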
Method in brief: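 Readout was luminescence from ATPLite 1step added after a 6-day LACV infection (0.01 MOI) of SH-SY5Y cells that had received pin-transferred compound 24 hr after seeding.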

[2] = biological target: Calcium and integrin-binding protein 1 (Homo sapiens) (UniProt Q99828); assay: Primary qHTS for Identification of Calcium Integrin Binding Protein 1 (CIB1) Competitor (AID 1508620); further: potency means the concentration at half of the fitted maximal effect
Method in brief: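 Fluorescence polarization competition: CIB1-GST (1 uM final) preincubated with compound 15 min at room temperature, then FITC-labeled alphaIIb peptide (100 nM final) added for another 15 min. Polarization read at Ex 480/Em 540.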

[3] = Counterscreen qHTS for small molecule stabilizers of the endoplasmic reticulum resident proteome: GLuc-NoTag assay (AID 1508627);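 further: SH-SY5Y cells given compound then 100 nM thapsigargin to empty ER calcium; series mostly up to about 76 µM; 0% = thapsigargin alone and -100% = DMSO vehicle control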
Method in brief: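 SH-SY5Y cells stably expressing constitutively secreted GLuc (no SERCaMP tag) were pre-incubated 5 h, treated with compound for 19 h, then 100 nM thapsigargin for 4 h at 37C; medium GLuc read by coelenterazine luminescence.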

[4] = Confirmatory qHTS for small molecule stabilizers of the endoplasmic reticulum resident proteome: Secreted ER Calcium Modulated Protein (SERCaMP) assay (AID 1508628); further: nearly all actives have a fitted effect of over 40% in size; further: potency means the concentration at half of the fitted maximal effect
Method in brief: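 We seeded SH-SY5Y-GLuc-SERCaMP cells, added compounds (three concentrations in the primary run, eleven up to 76.6 uM in confirmation), incubated 16 h, depleted ER calcium with thapsigargin, and read luciferase 4 h later.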

[5] = A High-Content qHTS Against Drug Library for the Identification of Small Molecules that Inhibit DYT1 Early Onset Primary Dystonia-Associated Cell Pathology (AID 1645839; calls by dose curve; further: potency means the concentration at half of the fitted maximal effect)
Method in brief: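 Readout: %pathology, the punctate EGFP-TorsinA distribution from imaging, as the primary channel and cell count as the toxicity counterscreen. HEK293 Flp-In cells expressing delE TorsinA were induced with tetracycline and treated with compound for 48 h.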

[6] = biological target: Cytochrome P450 2C9 (Homo sapiens) (UniProt P11712); assay: Cytochrome P450 family 2 subfamily C member 9 (CYP2C9) small molecule antagonists: luciferase biochemical (cell-free) qHTS assay (AID 1645842; active means well fitted curve in the direction sought with a large enough effect in the repeat runs; an effect the other way counts as inactive or inconclusive; further: nearly all actives have a fitted effect of over 55% in size; further: potency means the concentration at half of the fitted maximal effect)
Method in brief: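 Luminescence, after 20 min with luciferin detection reagent, reflected CYP2C9 turnover during a 1 h NADPH-driven reaction at 37C. Enzyme-substrate mix contained 0.4% bovine serum albumin and was preincubated with compound 10 min at room temperature.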

[7] = biological target: Rap guanine nucleotide exchange factor 3 (Homo sapiens) (UniProt O95398); assay: Confirmatory qHTS for antagonist of cAMP-regulated guanine nucleotide exchange factor 3 (EPAC1) (AID 1645880); further: nearly all actives have a fitted effect of over 55% in size; further: potency means the concentration at half of the fitted maximal effect
Method in brief: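 Nucleotide exchange uses 100 nM EPAC1, 250 nM RAP1B-BODIPY-GDP and 50 uM GDP, with compounds in a concentration-titration series. After 5 min at room temperature, fluorescence (480 nm ex/540 nm em) is read every 5 min for 30 min. Data are normalized to control ATA and DMSO.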

[8] = biological target: Rap guanine nucleotide exchange factor 3 (Homo sapiens) (UniProt O95398); assay: Confirmatory qHTS for agonist of cAMP-regulated guanine nucleotide exchange factor 3 (EPAC1) (AID 1645881);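 further: EPAC1 catalysed release of BODIPY-GDP from Rap1B seen as fluorescence loss; 100% = effect of cAMP agonist control; nearly all actives have a fitted effect of over 75% in size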
[9] = biological target: Rap guanine nucleotide exchange factor 4 (Homo sapiens) (UniProt Q8WZA2); assay: Confirmatory qHTS for agonist of cAMP-regulated guanine nucleotide exchange factor 4 (EPAC2) (AID 1645884);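 further: nucleotide exchange releases bodipy-GDP from Rap1 and this lowers its fluorescence; on the % scale 0 is the no-effect control and ±100 the full control effect; nearly all actives have a fitted effect of over 65% in size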
[10] = biological target: Rap guanine nucleotide exchange factor 4 (Homo sapiens) (UniProt Q8WZA2); assay: Confirmatory qHTS for antagonist of cAMP-regulated guanine nucleotide exchange factor 4 (EPAC2) (AID 1645885); further: potency means the concentration at half of the fitted maximal effect; nearly all actives have a fitted effect of over 25% in size
[11] = biological target: Cytochrome P450 2D6 (Homo sapiens) (UniProt P10635); assay: Cytochrome P450 family 2 subfamily D member 6 (CYP2D6) small molecule antagonists: luciferase biochemical (cell-free) qHTS assay (AID 1645840; active means well fitted curve in the direction sought with a large enough effect in the repeat runs; an effect the other way counts as inactive or inconclusive; further: nearly all actives have a fitted effect of over 55% in size; further: potency means the concentration at half of the fitted maximal effect)
Method in brief: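 P450-Glo luminescent screen: recombinant CYP2D6 enzyme–proluciferin substrate mix preincubated with compound 10 min at room temperature, then NADPH regeneration added for 1 h at room temperature. Detection reagent added for 20 min; luciferin light read as relative luminescence units.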

[12] = Primary qHTS for inhibitors of nuclear receptor binding SET domain protein 2 (NSD2) in an RCH-ACV wild type WT cells (2C) (AID 1645877); further: nearly all actives have a fitted effect of over 70% in size; further: potency means the concentration at half of the fitted maximal effect
[13] = Primary qHTS for inhibitors of nuclear receptor binding SET domain protein 2 (NSD2) in an isogenic RCH-ACV NSD2 p.E1099K mutant (9B) (AID 1645876); further: nearly all actives have a fitted effect of over 70% in size; further: potency means the concentration at half of the fitted maximal effect
[14] = Cell Viability qHTS for small molecule stabilizers of the endoplasmic reticulum resident proteome (AID 1508629); conditions: cell viability counter-screen, 100 nM thapsigargin for final 4 h;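 further: human SH-SY5Y neuroblastoma cells carrying the GLuc-SERCaMP reporter; compound exposure about 46 h in total before the viability read; on the % scale 0 is the no-effect control and ±100 the full control effect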
[15] = biological target: Single-stranded DNA cytosine deaminase (Homo sapiens) (UniProt Q9GZX7); assay: Validation qHTS assay for inhibitors of Activation Induced Cytidine Deaminase (AID): AID signal (AID 1347429); further: on the % scale 0 is the no-effect control and ±100 the full control effect
Method in brief: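 In this coupled qHTS, AID deaminates a FRET-labelled ssDNA substrate in the presence of UDG over 4 hr at room temperature. Compounds span up to 114 uM final.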

[16] = biological target: Papain (Carica papaya) (UniProt P00784); assay: Primary qHTS assay for inhibitors of the protease papain (AID 1645873);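 further: papain turnover of Z-FR-AMC read as the AMC fluorescence gain over 10 min; series mostly up to about 50 µM; on the % scale 0 is the no-effect control and ±100 the full control effect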
[17] = Primary qHTS for small molecule stabilizers of the endoplasmic reticulum resident proteome: Secreted ER Calcium Modulated Protein (SERCaMP) assay (AID 1508630); further: on the % scale 0 is the no-effect control and ±100 the full control effect
Method in brief: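 GLuc-SERCaMP-expressing SH-SY5Y cells, pretreated 16 h with compound, are challenged with thapsigargin to empty ER calcium stores; after 4 h, coelenterazine is added directly to the medium and luminescence is imaged.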

[18] = biological target: Cytochrome P450 3A4 (Homo sapiens) (UniProt P08684); assay: Cytochrome P450 family 3 subfamily A member 4 (CYP3A4) small molecule antagonists: luciferase qHTS assay (AID 1645841; active means well fitted curve in the direction sought with a large enough effect in the repeat runs; an effect the other way counts as inactive or inconclusive; further: potency means the concentration at half of the fitted maximal effect; nearly all actives have a fitted effect of over 45% in size)
Method in brief: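 P450-Glo CYP3A4 enzyme with proluciferin substrate was preincubated with DMSO-dissolved compounds for 10 min at room temperature. NADPH regeneration solution started a 1 h reaction. Detection reagent stopped it, and luminescence was read after 20 min.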

[19] = biological target: Calcium and integrin-binding protein 1 (Homo sapiens) (UniProt Q99828); assay: Confirmatory qHTS for Identification of Calcium Integrin Binding Protein 1 (CIB1) Competitor (AID 1508617); further: nearly all actives have a fitted effect of over 65% in size; further: potency means the concentration at half of the fitted maximal effect
Method in brief: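 Confirmatory qHTS measures displacement of a FITC-alphaIIb peptide (100 nM) from CIB1-GST (1 uM) by fluorescence polarization. Calcium-containing HEPES buffer, pH 7.4; two 15 min room-temperature incubations.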

Chain of Calcium and integrin-binding protein 1 (Homo sapiens) (Q99828 whole entry, looked up): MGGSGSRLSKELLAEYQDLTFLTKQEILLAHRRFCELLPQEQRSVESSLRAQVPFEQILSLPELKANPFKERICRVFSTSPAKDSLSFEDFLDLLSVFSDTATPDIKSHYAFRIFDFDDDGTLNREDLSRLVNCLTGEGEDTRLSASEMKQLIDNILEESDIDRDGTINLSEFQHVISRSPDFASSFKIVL
Chain of Single-stranded DNA cytosine deaminase (Homo sapiens) (Q9GZX7 whole entry, looked up): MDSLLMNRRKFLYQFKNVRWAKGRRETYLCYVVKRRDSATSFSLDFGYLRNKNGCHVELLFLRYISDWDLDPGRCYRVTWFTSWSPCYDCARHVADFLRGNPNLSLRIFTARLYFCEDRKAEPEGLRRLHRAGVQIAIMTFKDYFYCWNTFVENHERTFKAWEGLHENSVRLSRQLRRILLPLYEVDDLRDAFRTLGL
Chain of Cytochrome P450 2C9 (Homo sapiens) (P11712 whole entry, looked up): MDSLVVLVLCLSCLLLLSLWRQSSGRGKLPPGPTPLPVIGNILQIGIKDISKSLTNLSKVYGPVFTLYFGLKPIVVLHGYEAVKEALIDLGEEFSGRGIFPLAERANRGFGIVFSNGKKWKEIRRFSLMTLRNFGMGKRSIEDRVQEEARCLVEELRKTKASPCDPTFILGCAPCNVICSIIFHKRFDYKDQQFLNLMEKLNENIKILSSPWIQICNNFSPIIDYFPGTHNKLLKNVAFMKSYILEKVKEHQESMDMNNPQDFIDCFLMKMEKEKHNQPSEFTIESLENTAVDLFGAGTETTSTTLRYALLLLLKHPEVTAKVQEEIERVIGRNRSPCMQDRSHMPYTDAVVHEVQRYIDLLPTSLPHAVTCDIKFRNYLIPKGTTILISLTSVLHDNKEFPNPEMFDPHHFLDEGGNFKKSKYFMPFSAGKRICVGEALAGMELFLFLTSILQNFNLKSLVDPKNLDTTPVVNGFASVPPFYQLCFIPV
Chain of Rap guanine nucleotide exchange factor 4 (Homo sapiens) (Q8WZA2 whole entry, looked up): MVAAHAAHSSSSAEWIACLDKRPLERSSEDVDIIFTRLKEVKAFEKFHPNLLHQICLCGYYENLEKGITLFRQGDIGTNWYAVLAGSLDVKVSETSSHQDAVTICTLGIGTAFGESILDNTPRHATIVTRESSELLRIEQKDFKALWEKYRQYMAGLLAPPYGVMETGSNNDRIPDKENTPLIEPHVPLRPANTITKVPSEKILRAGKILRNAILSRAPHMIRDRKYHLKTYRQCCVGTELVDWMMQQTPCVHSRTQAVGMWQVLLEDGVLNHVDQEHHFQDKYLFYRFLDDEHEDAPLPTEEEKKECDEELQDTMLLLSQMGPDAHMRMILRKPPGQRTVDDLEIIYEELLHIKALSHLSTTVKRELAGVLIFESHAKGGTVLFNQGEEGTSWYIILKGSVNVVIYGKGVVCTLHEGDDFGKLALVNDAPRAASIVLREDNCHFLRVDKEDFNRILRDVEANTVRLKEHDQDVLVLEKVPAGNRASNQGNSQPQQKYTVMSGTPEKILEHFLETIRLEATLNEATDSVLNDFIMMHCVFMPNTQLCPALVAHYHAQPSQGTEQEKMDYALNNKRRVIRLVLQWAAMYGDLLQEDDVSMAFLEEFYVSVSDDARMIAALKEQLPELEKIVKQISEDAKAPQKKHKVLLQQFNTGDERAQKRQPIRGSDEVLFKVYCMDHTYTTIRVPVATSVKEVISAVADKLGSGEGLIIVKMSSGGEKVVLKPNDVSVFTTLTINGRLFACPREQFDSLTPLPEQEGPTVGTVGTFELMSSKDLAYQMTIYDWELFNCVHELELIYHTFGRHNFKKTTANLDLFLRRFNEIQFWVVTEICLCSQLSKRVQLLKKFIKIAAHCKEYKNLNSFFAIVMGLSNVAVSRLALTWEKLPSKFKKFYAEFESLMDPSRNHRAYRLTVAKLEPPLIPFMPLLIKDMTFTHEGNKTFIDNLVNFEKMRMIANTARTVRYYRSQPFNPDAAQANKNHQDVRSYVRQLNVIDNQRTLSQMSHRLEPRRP
Chain of Rap guanine nucleotide exchange factor 3 (Homo sapiens) (O95398 whole entry, looked up): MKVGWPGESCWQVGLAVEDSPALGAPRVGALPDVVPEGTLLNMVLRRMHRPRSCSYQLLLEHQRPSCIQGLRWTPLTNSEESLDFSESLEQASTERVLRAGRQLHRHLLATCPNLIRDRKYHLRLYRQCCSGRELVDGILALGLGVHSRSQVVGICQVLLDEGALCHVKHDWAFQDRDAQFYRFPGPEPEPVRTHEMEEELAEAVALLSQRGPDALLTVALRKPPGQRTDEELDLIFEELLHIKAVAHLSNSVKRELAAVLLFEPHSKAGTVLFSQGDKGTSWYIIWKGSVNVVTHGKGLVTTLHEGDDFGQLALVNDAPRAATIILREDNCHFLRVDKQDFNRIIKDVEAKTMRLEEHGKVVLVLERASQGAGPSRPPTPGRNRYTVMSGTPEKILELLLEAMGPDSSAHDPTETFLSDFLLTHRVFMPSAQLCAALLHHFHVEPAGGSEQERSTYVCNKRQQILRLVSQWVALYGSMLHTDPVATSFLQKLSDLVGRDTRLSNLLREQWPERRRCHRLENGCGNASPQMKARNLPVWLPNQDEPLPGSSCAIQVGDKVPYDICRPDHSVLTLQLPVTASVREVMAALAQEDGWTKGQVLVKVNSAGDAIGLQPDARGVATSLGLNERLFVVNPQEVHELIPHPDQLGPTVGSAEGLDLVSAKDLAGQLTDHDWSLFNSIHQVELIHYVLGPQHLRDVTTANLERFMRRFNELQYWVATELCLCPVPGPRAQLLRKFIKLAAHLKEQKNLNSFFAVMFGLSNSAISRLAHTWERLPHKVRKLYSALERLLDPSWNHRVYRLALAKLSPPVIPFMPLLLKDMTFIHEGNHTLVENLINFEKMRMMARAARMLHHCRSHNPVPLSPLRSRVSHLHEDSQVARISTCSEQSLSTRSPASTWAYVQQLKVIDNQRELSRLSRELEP
Chain of Cytochrome P450 2D6 (Homo sapiens) (P10635 whole entry, looked up): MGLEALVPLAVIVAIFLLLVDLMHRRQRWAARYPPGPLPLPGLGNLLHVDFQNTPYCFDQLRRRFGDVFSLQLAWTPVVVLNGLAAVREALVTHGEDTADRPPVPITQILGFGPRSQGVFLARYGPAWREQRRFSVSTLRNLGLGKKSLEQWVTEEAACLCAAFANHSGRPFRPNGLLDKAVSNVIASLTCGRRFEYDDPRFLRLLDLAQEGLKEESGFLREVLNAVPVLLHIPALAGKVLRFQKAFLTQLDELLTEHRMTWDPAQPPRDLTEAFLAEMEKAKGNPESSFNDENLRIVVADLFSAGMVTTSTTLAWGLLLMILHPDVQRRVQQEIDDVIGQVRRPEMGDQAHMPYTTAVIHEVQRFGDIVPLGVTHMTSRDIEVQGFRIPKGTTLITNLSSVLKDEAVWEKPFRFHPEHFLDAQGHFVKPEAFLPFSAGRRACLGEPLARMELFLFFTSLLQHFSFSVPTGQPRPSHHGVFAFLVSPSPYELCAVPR
Chain of Papain (Carica papaya) (P00784 whole entry, looked up): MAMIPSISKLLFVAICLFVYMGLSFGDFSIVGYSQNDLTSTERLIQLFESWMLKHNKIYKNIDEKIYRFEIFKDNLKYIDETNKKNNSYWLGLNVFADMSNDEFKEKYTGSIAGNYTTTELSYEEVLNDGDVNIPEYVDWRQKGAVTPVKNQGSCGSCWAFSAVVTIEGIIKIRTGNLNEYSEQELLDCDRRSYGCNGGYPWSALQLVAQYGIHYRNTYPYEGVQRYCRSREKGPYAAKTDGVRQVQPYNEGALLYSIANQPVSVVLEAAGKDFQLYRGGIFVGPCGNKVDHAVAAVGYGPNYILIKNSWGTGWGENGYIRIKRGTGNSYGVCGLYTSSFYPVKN
Chain of Cytochrome P450 3A4 (Homo sapiens) (P08684 whole entry, looked up): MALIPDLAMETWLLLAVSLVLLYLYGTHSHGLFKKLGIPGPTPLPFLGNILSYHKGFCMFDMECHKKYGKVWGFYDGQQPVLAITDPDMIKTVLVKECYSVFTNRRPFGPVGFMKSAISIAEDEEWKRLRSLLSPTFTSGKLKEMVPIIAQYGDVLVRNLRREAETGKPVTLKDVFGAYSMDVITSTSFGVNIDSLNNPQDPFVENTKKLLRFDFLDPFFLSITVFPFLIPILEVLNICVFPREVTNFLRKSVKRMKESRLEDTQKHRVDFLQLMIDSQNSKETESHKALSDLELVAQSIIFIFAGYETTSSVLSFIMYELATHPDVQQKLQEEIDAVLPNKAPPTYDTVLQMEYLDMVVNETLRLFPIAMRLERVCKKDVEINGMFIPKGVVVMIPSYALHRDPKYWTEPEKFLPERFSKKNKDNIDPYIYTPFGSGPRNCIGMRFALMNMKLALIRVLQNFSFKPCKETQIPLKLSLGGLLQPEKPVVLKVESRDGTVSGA

CC(C)(c1ccc(O)cc1)c1ccc(O)cc1
inactive: outcome [1] | Potency [2] | Potency [3] | Potency [7] | Potency [8] | Potency [9]
active: Potency [4] 89.1 µM and 44.7 µM and 50.1 µM | Potency [5] 31.6 µM | Potency [6] 27.2 µM | Potency [10] 80.4 µM

C[C@H]1C[C@H](O)c2ccsc2S1(=O)=O
inactive: outcome [1] | Potency [2] | Potency [3] | Potency [4] | Potency [5] | Potency [11] | Potency [6] | Potency [12]

Cc1onc(-c2ccccc2)c1C(=O)Cl
inactive: outcome [1] | Potency [2] | Potency [3] | Potency [4] | Potency [5] | Potency [11]

O=C(O)Cn1cnnn1
inactive: outcome [1] | Potency [2] | Potency [3] | Potency [4] | Potency [5] | Potency [11] | Potency [6] | Potency [13] | Potency [12]

O=C1CC(c2ccc(Cl)cc2)CC(=O)N1
inactive: outcome [1] | Potency [2] | Potency [3] | Potency [4] | max response [14] 1.98% | Potency [5] | Potency [11] | Potency [6] | Potency [13] | Potency [12]

CCN(CC)CCNC(=O)c1ccc(NS(C)(=O)=O)cc1
inactive: outcome [15] | outcome [1] | outcome [16]

NC(N)=NCCCCN=C(N)N
inactive: outcome [15] | outcome [1] | Potency [17] | outcome [16]

O=C1NC(c2cccc([N+](=O)[O-])c2)=CCN1c1ccccc1O
inactive: outcome [15] | outcome [1] | Potency [2] | Potency [3] | max response [14] 23.5% and 15.8% | Potency [17] | outcome [16] | Potency [13] | Potency [12]
active: Potency [4] 3.16 µM

CC(C)C[C@@H]1[C@H](c2ccccc2)OC(=O)N1CCCN1CCCCCC1
inactive: outcome [1] | Potency [2] | Potency [3] | max response [14] -0.48% | Potency [6]
active: Potency [4] 31.6 µM | Potency [11] 0.776 µM

CCC(=O)O[C@H]1[C@H](O[C@@H]2[C@@H](C)[C@H](O[C@H]3C[C@@](C)(OC)[C@@H](O)[C@H](C)O3)[C@@H](C)C(=O)O[C@H](CC)[C@@](C)(O)[C@H](O)[C@@H](C)C(=O)[C@H](C)C[C@@]2(C)O)O[C@H](C)C[C@@H]1N(C)C
inactive: outcome [1] | Potency [2] | Potency [3] | max response [14] 17.4% | Potency [5] | Potency [11] | Potency [6] | Potency [13] | Potency [12] | Potency [8] | Potency [9]
active: Potency [4] 20 µM | Potency [18] 18.2 µM | Potency [7] 12.5 µM | Potency [10] 17.5 µM

CCCC(=O)c1cc(O)c(O)cc1O
active: Potency [19] 35.5 µM | Potency [2] 112 µM | Potency [11] 31.7 µM
inactive: outcome [1] | Potency [5]

COc1cccc2c1[C@@H]1CN(CCCCn3c(=O)[nH]c4c(sc5ncc(-c6ccccc6)nc54)c3=O)C[C@@H]1CO2
inactive: outcome [15] | Potency [4] | outcome [16]

Cc1nn(-c2ccccc2)c(C)c1/C=N/N1CCN(Cc2ccccc2)CC1
inactive: outcome [15] | outcome [1] | Potency [2] | outcome [16]

O=[N+]([O-])c1ccc(-c2nc(-c3ccc(F)cc3)c(-c3ccncc3)[nH]2)cc1
inactive and 18.4 µM (active): Potency [13]
inactive and 23.1 µM (active): Potency [12]
inactive: outcome [15] | outcome [1] | Potency [2] | outcome [16]

Cc1nc2n(c(=O)c1CCN1CCC(C(=O)c3ccc(F)cc3)CC1)CCS2
active: Potency [11] 0.275 µM
inactive: outcome [1] | Potency [2] | Potency [3] | Potency [4] | max response [14] -14.5% | Potency [5] | Potency [6]

CCOC(=O)c1ccc(O)c(O)c1
inactive: outcome [1] | Potency [2] | Potency [3] | max response [14] 4.88% | Potency [11] | Potency [6]
active: Potency [13] 9.44 µM | Potency [12] 13.3 µM

Cn1cnc2c(NCc3ccccc3)nc(NCCO)nc21
inactive: outcome [15] | outcome [1] | Potency [17] | outcome [16] | Potency [12]

CN(C)c1cc2c(Nc3ccc4c(cnn4Cc4ccccc4)c3)ncnc2cn1
inactive: outcome [15] | outcome [1] | outcome [16]
active: Potency [13] 23 µM

Nc1ncnc2n[nH]c(Nc3ccc(F)cc3)c12
inactive: outcome [15] | outcome [1] | Potency [2] | Potency [17] | outcome [16]

Brc1ccc([C@H]2CN3CCSC3=N2)cc1
inactive: outcome [15] | outcome [1] | Potency [2] | Potency [17] | outcome [16] | Potency [13] | Potency [12]

C[N+](C)(C)CCO
inactive: outcome [15] | outcome [1] | Potency [17] | outcome [16]

COC(=O)C1=CO[C@@H](O)[C@@H]2C(CO)=CC[C@H]12
inactive: outcome [15] | outcome [1] | Potency [2] | outcome [16]

Clc1ccc2c(c1)N=C(N1CCNCC1)c1ccccc1N2
inactive: outcome [15] | outcome [1] | Potency [2] | Potency [3] | outcome [16]
active: Potency [4] 14.1 µM and 10 µM

COC(=O)c1cc(Cl)ccc1NS(=O)(=O)C(F)(F)F
inactive: outcome [1] | Potency [19] | Potency [5] | Potency [11] | Potency [6] | Potency [13] | Potency [12]

CCOc1ncc(F)c(=O)[nH]1
inactive: outcome [1] | Potency [2] | Potency [3] | Potency [4] | Potency [5] | Potency [11] | Potency [6] | Potency [13] | Potency [12]

O=C(c1ccccc1)c1ccccc1
inactive: outcome [1] | Potency [2]

O=C1NC(=O)/C(=C/c2ccc3c(c2)OC(F)(F)O3)S1
inactive: outcome [15] | outcome [1] | Potency [2] | Potency [17] | outcome [16]

N[C@@H](Cn1ccc(=O)c(O)c1)C(=O)O
inactive: outcome [15] | outcome [1] | activity change, negative = inhibition [2] 2.21% [at 12.4 µM] | Potency [17] | outcome [16] | activity change, negative = viability loss [13] -1.02% [at 4.96 µM] | activity change, negative = cell killing [12] -0.615% [at 4.96 µM]
